PubChem BioAssay AID504465 (National Center for Advancing Translational Sciences (NCATS), 2011)
About 210 (10%) of roughly 2,100 compounds were called active. About 53% were inconclusive and are not listed. Calls follow the shape of the dose curve; as a rule, active = well fitted inhibition curve with a large enough effect; inconclusive = small, poorly fitted or top-dose-only effect, or effect the other way; inactive = no such curve, though single readings can be large or run the other way. Some of the results follow. Where a call stands in place of a potency, no number is given.

test: IN Cell qHTS Assay for Inhibitors of the mTORC1 Signaling Pathway in MEF (Tsc2-/-, p53-/-) Cells: Sytravon; settings: phospho-rpS6 immunofluorescence, 24 h; series mostly up to 38.3 µM; also: nearly all actives have a fitted effect of over 60% in size
Outline: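 Tsc2-/-, p53-/- MEFs (empty-vector) treated with compound 24 h at 37 degree Celsius, then fixed and stained for phospho-rpS6 Ser235/236 (Alexa-488) plus Hoechst. Reported as % positive cells, thresholds set against 7.5 nM rapamycin and DMSO wells.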
Potency is read from the fitted curve at half-maximal effect.

SMILES	Potency
O=C(COC(=O)c1cccc(NC(=O)c2ccc(Br)cc2)c1)c1ccc(Br)cc1	inactive
Cc1ccccc1CN1C(=O)C(O)(CC(=O)c2ccccc2)c2cc(Cl)ccc21 (configuration not stated)	inactive
O=C(CCCn1ccc2cc(S(=O)(=O)N3CCCC3)ccc21)NCc1ccc(Cl)cc1	inactive
O=C(Cn1c(-c2cccs2)cc2ccccc21)NCCCN1CCN(c2ccc(F)cc2)CC1	14.7 µM (active)
CCOC(=O)C(Cc1c[nH]c2ccccc12)NC(=O)COc1ccc(Cl)cc1 (configuration not stated)	inactive
COc1ccc(N2CCN(C(CNC(=O)C(=O)NCc3ccc(F)cc3)c3cccnc3)CC2)cc1 (configuration not stated)	inactive
Cc1ccc(OCC(=O)NCC2(N3CCN(C)CC3)CCCCC2)cc1	inactive
Cc1ccc(OCC(=O)NCC2(N3CCN(C)CC3)CCCCC2)cc1C	inactive
CCS(=O)(=O)N1CC(=O)N(c2ccc(Cl)cc2C)C(C)(C(=O)NC2CCCCC2)C1 (configuration not stated)	inactive
O=C(Nc1ccc(Br)cc1)c1cc(S(=O)(=O)NC2CCCC2)ccc1F	inactive
COc1ccc(CNC(=O)C2CCN(S(=O)(=O)c3ccc(C)cc3)CC2)cc1	inactive
COc1ccc(Cn2c(C(=O)O)c(CNCC(C)c3ccccc3)c3ccc(OC)cc32)cc1 (configuration not stated)	inactive
Cc1oc2ccc(O)c(CN3CCCCCC3)c2c1C(=O)Nc1cccc(Cl)c1C	inactive
O=C(NCCCc1nc2ccccc2n1Cc1ccccc1F)c1ccco1	inactive
CCNS(=O)(=O)c1ccc(NC(=O)CSc2nc(-c3ccco3)cc(C(F)(F)F)n2)cc1	0.233 µM (active)
Cc1ccc(C)c(NC(=O)Cn2cc(C(=O)c3cccs3)c3ccccc32)c1	inactive
O=C(Nc1ccc(F)cc1)Nc1nnc(SCC(=O)N2CCCCC2)s1	inactive
CCOC(=O)c1ccc2c(c1)N(Cc1cccc([N+](=O)[O-])c1)C(=O)c1ccccc1S2	inactive
CCCCN1C(=O)C(O)(c2c(C)[nH]c3ccccc23)c2ccccc21 (configuration not stated)	inactive
COc1ccc(C)cc1Nc1c2c(nc3ccccc13)CCC2	7.36 µM (active)
CCCCC1CCC(C(=O)N2CC(=O)Nc3ccc(F)cc3C2c2ccc(F)cc2)CC1 (configuration not stated)	16.5 µM (active)
COc1ccccc1CCNC(=O)C(=O)NCC(c1cccnc1)N1CCN(c2ccccc2)CC1 (configuration not stated)	inactive
COc1ccccc1N1CCN(C(=O)CSc2nc3ccccc3nc2Cc2ccc(C)cc2)CC1	inactive
CCn1c(CN2CCOCC2)nc2cc(NC(=O)c3ccccc3[N+](=O)[O-])ccc21	inactive
Cc1ccc(C)c(N2CCN(C(=O)C3CCN(c4nc5ccc(C)cc5[nH]4)CC3)CC2)c1	inactive

SMILES	Potency
CCN(CC)c1cc(C)c2cc(NC(=O)c3ccccc3Cl)ccc2n1	inactive
CCCS(=O)(=O)c1ncc(Cl)c(C(=O)N2CCN(c3ccc(OC)cc3)CC2)n1	inactive
COc1ccccc1NC(=O)Cn1c(SCC(=O)Nc2ccc(F)cc2)nc2ccccc21	inactive
CCOc1ccc(NC(=O)c2nc(S(=O)(=O)Cc3ccccc3F)ncc2Cl)cc1	3.69 µM (active)
COc1ccc(NC(=O)c2c(NCc3ccc(C)o3)sc3c2CCC(C)C3)cc1 (configuration not stated)	inactive
O=c1c2ccccc2n(Cc2cccc(F)c2)c(=O)n1Cc1ccccc1Cl	inactive
CCOC(=O)c1cccc(NC(=O)c2cc3sccc3n2Cc2ccc(Cl)cc2)c1	inactive
COc1ccc(NC(=O)Cn2c(=O)n(CCCC(=O)NCc3ccccc3OC)c(=O)c3ccccc32)cc1Cl	inactive
CC(C(=O)NCc1cccc(Br)c1)n1ncn2cccc2c1=O (configuration not stated)	1.47 µM (active)
CCN1CCOC(=O)C1CC(=O)Nc1ccc(C)c(Cl)c1 (configuration not stated)	inactive
COc1cc(CNc2ccc3c(c2)ncn3C(C)C)cc(OC)c1OC	inactive
CCOC(=O)c1ccccc1Nc1cc(C)nc2nc(-c3ccco3)nn12	inactive
O=C(Nc1ccc2oc(-c3ccc4ccccc4c3)nc2c1)c1cc(Br)ccc1Cl	16.5 µM (active)
Cc1ccc(NC(=O)Cc2coc3ccc(C(C)C)cc23)cc1Cl	inactive
Cc1cccc(N2CCN(c3ncnc4c3nc3n4CCCCC3)CC2C)c1 (configuration not stated)	14.7 µM (active)
CCCS(=O)(=O)c1c(S(=O)(=O)CCC)c2cc(C(C)(C)C)ccn2c1C(=O)c1ccc(OC)c(OC)c1	0.147 µM (active)
COc1ccc(OC)c(NS(=O)(=O)c2ccc3c(c2)C(C)(C)C(=O)N3C)c1	inactive
NC(=O)CSc1nc2ccc(NC(=O)COc3ccccc3Cl)cc2s1	inactive
O=C(NCc1ccccc1Cl)c1nnc(Cc2cccc(F)c2)o1	inactive
CCN(CC)CCn1c(=N)n(CCOc2ccccc2Cl)c2ccccc21	3.69 µM (active)
COc1ccc(NC(=O)C2CCCN(S(=O)(=O)c3cccc4nonc34)C2)cc1Cl (configuration not stated)	inactive
CCCCS(=O)(=O)c1oc(-c2ccc(F)cc2)nc1S(=O)(=O)c1ccc(C)cc1	6.56 µM (active)
O=S(=O)(c1ccccc1)c1nc(-c2cccc(Cl)c2)oc1N1CCOCC1	9.27 µM (active)
COc1ccc(CC(=O)Nc2sc3c(c2C(=O)Nc2ccccc2)CCCCC3)cc1	9.27 µM (active)
Fc1ccc(C2=NC(c3cccc(C(F)(F)F)c3)=Nc3ccccc3N2)cc1	inactive

SMILES	Potency
Cc1ccccc1C(=O)N1CCN(CCc2ccccn2)CC1	inactive
COc1ccc(Nc2c3c(nc4nncn24)CCC3)cc1OC	inactive
O=C(Nc1ccc(Cl)cc1)C1CCC(CNS(=O)(=O)c2ccc(Br)s2)CC1 (configuration not stated)	inactive
CCCOc1ccc(CNC(=O)CCCn2nc(C)c3sc4ccccc4c3c2=O)cc1	inactive
Cc1c(C(=O)N2CCC(C)CC2)c(S(=O)(=O)N(Cc2ccccc2)C(C)(C)C)c(C)n1C	inactive
CCSc1oc(-c2ccc(F)cc2)nc1S(=O)(=O)c1ccc(C)cc1	inactive
COCc1oc2ccc(NS(=O)(=O)c3ccc(C)cc3)cc2c1C(=O)OC	inactive
CSc1ccc(CCNC(=O)CCn2c(=O)c3cccn3c3ccc(F)cc32)cc1	inactive
Cc1ccc(Cl)cc1NC(=O)CCn1cnc2ccccc2c1=O	inactive
COc1ccc(CNc2oc(/C=C/c3cc(OC)c(OC)c(OC)c3)nc2C#N)cc1	inactive
CS(=O)(=O)c1ncc(Cl)c(C(=O)N2CCN(c3cccc(Cl)c3)CC2)n1	0.521 µM (active)
Cc1ccc(NC(=O)c2cc(S(=O)(=O)NC3CCCCC3)ccc2F)cc1Cl	inactive
Cc1ccc(C)c(CN2CCC(CNC(=O)c3cc4ccc5cccnc5c4[nH]3)CC2)c1	inactive
COc1ccc(Nc2nnc(-c3ccc(C)c(S(=O)(=O)N4CCN(C)CC4)c3)c3ccccc23)cc1	16.5 µM (active)
CC(NC(=O)c1c2c(nc3ccccc13)C(=O)N(C1CCCCC1)C2)c1ccccc1 (configuration not stated)	inactive
O=S(=O)(c1ccccc1F)N1CCC(Oc2ccc(-n3cnnn3)cc2)CC1	inactive
CCOC(=O)c1cnc2c(Cl)cc(Cl)cc2c1Nc1cc(C(=O)O)ccc1C	inactive
Cc1ccc(C)c(Cn2c(=O)n(CCCCCC(=O)NCc3ccc4c(c3)OCO4)c(=O)c3sccc32)c1	inactive
CCOc1ccc(-c2cc(C(=O)N3CCN(c4cccc(C(F)(F)F)c4)CC3)c3ccccc3n2)cc1	inactive
Cc1cc(C)c(NC(=O)c2cc(S(=O)(=O)NCCC3=CCCCC3)ccc2F)c(C)c1	inactive
Cc1ccccc1C(=O)Nc1cccc(OCc2cc(=O)n3cccc(C)c3n2)c1	inactive
CCOc1ccc(NC(=O)Cn2ccn(-c3ccc(F)c(F)c3)c(=O)c2=O)cc1	inactive
CC(C)c1ccc(NC(=O)c2cc(S(=O)(=O)NCCC3=CCCCC3)ccc2F)cc1	inactive
COc1ccccc1CNC(=O)c1ccc2c(c1)CCN2S(=O)(=O)c1ccccc1	inactive
COc1ccc(OC)c(NC(=O)c2nc(S(=O)(=O)Cc3ccc(F)cc3)ncc2Cl)c1	2.33 µM (active)

SMILES	Potency
COc1ccccc1NC(=O)C1=C(C)Nc2nc(-c3ccco3)nn2C1c1cccc(C)c1 (configuration not stated)	inactive
CCN1CCc2nc3sc(C(=O)Nc4cccc(Cl)c4C)c(N)c3cc2C1	inactive
CCCN(Cc1cccs1)C(=O)Nc1ccccc1C	inactive
COc1ccccc1Nc1nn2c(=O)c3ccc(C(=O)NCCC4=CCCCC4)cc3nc2s1	inactive
CCOC(=O)c1c(NC(=O)c2ccc(S(=O)(=O)N3CCCC(C)C3)cc2)sc2c1CC(C)(C)NC2(C)C (configuration not stated)	inactive
CCC1=Nc2cc(C(=O)NC3CCCC3)ccc2Sc2ccc(Cl)cc21	inactive
CCC(C)NC(=O)c1sc2nc(C)c(C(=O)Nc3ccc(C)cc3C)c(-c3ccc(Cl)cc3)c2c1N (configuration not stated)	inactive
Cc1ccc(-c2nc3ccc(Cl)cn3c2Nc2ccccc2C)s1	inactive
COc1ccccc1C1C(C(=O)Nc2ccccc2)=C(C)Nc2nc(-c3ccccc3)nn21 (configuration not stated)	inactive
COc1ccc(CC(=O)Nc2sc3c(c2C(=O)Nc2cccc(C)c2)CCCCC3)cc1	11.7 µM (active)
Cc1cc(C)cc(OCC(=O)NCC(c2ccc(Cl)cc2)N2CCCCC2)c1 (configuration not stated)	inactive
O=C(Cn1cc(SCc2ccc(Cl)cc2)c2ccccc21)N1CCCC1	inactive
COc1ccc(/C=C/C(=O)Nc2ccc3nc4c(c(Nc5ccc(OC)c(OC)c5)c3c2)CCCC4)cc1	3.69 µM (active)
COc1ccc(CCCc2nnc(SCC(=O)Nc3cccc(F)c3C)o2)cc1	inactive
Cc1ccc(S(=O)(=O)Cc2ccc(C(=O)N3CCN(c4cccc(C)c4C)CC3)o2)cc1	inactive
O=C(Cn1c(=O)c2cccn2c2ccc(F)cc21)NCc1cccc(Cl)c1	inactive
CC(C)CCNC(=O)c1cccc(Nc2nc3ccccc3n3nnnc23)c1	4.14 µM (active)
CCOc1cccc(NC(=O)C2CC(=O)N(CC)C(=Nc3ccc(F)cc3)S2)c1 (configuration not stated)	inactive
COc1ccc(CCNC(=O)C(C)n2nc(C)c3sc4ccccc4c3c2=O)c(OC)c1 (configuration not stated)	4.65 µM (active)
COc1cc2nc(Nc3ccc(C)c(C)c3)nc(N)c2cc1OC	4.14 µM (active)
CCN1CCN(c2cc(C)c3cc(NC(=O)c4cc(Cl)ccc4OC)ccc3n2)CC1	2.93 µM (active)
COc1cc2c(cc1OC)n(CC(=O)Nc1ccc(C)cc1C)c(=O)n1nc(-c3ccccc3)nc21	inactive
